Several values for one entry are separate records, joined by “and”; a condition that tells them apart may be missing. Identical values can stand only once. Inconclusive results are not listed. Activity calls are given as the source filed them. Unless noted, the call rests on the fitted dose curve; in most records, active means well fitted curve in either direction with a large enough effect (not every such curve was filed as active); inconclusive means small, poorly fitted or top-dose-only effect, or another doubt; inactive means flat fitted curve, though single readings scatter.
Assays:
[1] = AP1 Signaling Pathway (AID 357);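 further: ME-180 reporter cells stimulated with EGF at its EC50 level; on the % scale 0 is the no-effect control and ±100 the full control effect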
In short: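 Modulation of EGF-driven AP-1 transcription was assessed with a beta-lactamase reporter in ME-180 cells. Compound and EC50 EGF were co-incubated 5 hours at 37 °C before 2.5-hour CCF4 loading at room temperature and dual-emission reading.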

[2] = molecular target: Cytochrome P450 1A2 (Homo sapiens) (UniProt P05177); test: p450-cyp1a2 (AID 410; calls by dose curve; further: potency means the concentration at half of the fitted maximal effect;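 on activity change, negative = inhibition: -100% = full effect of reference inhibitor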)
Sequence of Cytochrome P450 1A2 (Homo sapiens) (P05177 whole entry, looked up): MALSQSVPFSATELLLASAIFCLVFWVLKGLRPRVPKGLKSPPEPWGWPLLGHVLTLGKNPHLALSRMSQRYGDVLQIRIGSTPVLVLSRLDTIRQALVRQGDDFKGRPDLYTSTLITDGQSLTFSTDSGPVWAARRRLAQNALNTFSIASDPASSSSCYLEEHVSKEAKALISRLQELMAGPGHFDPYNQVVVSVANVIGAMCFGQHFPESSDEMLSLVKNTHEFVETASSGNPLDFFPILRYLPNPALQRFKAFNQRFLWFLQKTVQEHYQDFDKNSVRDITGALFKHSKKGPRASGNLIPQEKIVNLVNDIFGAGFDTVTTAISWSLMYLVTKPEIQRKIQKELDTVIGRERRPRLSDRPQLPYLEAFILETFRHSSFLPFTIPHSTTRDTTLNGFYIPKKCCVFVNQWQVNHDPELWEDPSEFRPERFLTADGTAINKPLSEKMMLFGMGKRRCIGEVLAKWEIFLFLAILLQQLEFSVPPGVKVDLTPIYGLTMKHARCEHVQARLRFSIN
In short: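 20nM CYP1A2 with 100uM Luciferin-ME (at Km) in 100mM KPO4; compound preincubated 10 min, NADPH regeneration added, 60 min at room temperature. Luciferin quantified by luminescence after detection reagent; normalized to 57 uM furafylline.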

[3] = NFAT Signaling Pathway (AID 444); details: Jurkat NFAT-bla M1, carbachol, beta-lactamase ratio, 5 h;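 further: carbachol stimulus at about its EC50 of 1 µM final; on the % scale 0 is the no-effect control and ±100 the full control effect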
In short: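 Jurkat cells carrying an NFAT-driven β-lactamase reporter and co-transfected muscarinic M1 receptor were treated with compound plus carbachol (1 uM final, an EC50 level) for 5 h at 37 °C. CCF4 loading followed for 1 h at RT; 460/530 nm ratio gave %activity.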

[4] = Stat Signaling Pathway (AID 446);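 further: ME-180 cervical cancer cells given 40 pM IL-6 alongside compound; SIE-controlled beta-lactamase reporter measured as 460/530 nm FRET emission ratio; on the % scale 0 is the no-effect control and ±100 the full control effect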
In short: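 ME-180 SIE-bla cells; overnight plating; cpd + IL-6 40 pM, 5 h, 37 C; LiveBLAzer 2.5 h RT; 460/530 nm emission ratio. Normalized to 300 pM IL-6 and 125 nM JAK inhibitor controls.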

[5] = molecular target: Glucocorticoid receptor (Homo sapiens) (UniProt P04150); test: GR-GFP Redistribution (AID 450;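 active means compounds whose dose series gives a full or clear partial fitted curve of increased nuclear translocation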; further: potency means the concentration at half of the fitted maximal effect); details: U2OS GR-GFP nuclear translocation, laser cytometry, 2 h
Sequence of Glucocorticoid receptor (Homo sapiens) (P04150 whole entry, looked up, the tested form may be a part): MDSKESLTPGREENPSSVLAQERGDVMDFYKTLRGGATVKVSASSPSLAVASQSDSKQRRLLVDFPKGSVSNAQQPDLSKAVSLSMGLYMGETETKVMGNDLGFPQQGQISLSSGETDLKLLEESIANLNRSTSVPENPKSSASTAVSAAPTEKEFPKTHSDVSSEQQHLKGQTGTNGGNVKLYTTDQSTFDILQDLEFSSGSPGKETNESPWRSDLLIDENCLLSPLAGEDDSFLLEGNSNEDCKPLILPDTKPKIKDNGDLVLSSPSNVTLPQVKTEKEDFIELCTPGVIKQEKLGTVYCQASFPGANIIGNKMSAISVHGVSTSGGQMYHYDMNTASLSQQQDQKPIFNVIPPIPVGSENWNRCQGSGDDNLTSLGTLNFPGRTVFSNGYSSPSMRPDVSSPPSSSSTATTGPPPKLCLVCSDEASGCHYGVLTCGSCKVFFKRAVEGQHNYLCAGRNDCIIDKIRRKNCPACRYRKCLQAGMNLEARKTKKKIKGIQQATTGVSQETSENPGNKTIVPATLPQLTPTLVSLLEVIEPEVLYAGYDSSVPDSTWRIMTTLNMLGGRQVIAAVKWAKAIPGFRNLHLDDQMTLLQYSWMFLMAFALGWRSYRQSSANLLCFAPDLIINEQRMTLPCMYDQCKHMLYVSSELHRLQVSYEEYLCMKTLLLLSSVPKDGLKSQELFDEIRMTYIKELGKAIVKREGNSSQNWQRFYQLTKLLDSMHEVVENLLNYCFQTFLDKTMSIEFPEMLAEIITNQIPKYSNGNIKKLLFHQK

[6] = molecular target: Glucocorticoid receptor (Homo sapiens) (UniProt P04150); test: GR-EFC Redistribution (AID 451; calls by dose curve; further: potency means the concentration at half of the fitted maximal effect); details: CHO-K1 GR-EFC translocation, beta-gal luminescence, 2 h
In short: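 CHO-K1 cells stably expressing nuclear-localized β-gal enzyme acceptor and GR fused C-terminally to the enzyme donor fragment; ligand-driven nuclear translocation restores β-gal by complementation. Compounds titrated up to 46 uM final, 2 h at 37 °C; luminescence read.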

[7] = qHTS Assay for Lipid Storage Modulators (AID 1519; calls by dose curve); details: Drosophila S3 cells, BODIPY lipid droplet/cell ratio, laser cytometry, cells loaded with oleic acid
In short: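 Cells seeded at 5,000 per well were treated with compounds over a concentration series and loaded with oleic acid (400 uM, as added). Lipid droplet fluorescence (488 nm excitation, 500-530 nm channel) was read by laser-scanning cytometry and normalized to 20 uM Triacsin C.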

[8] = molecular target: ATP-dependent 6-phosphofructokinase (Trypanosoma brucei brucei) (UniProt O15648); test: qHTS Assay to Find Inhibitors of T. brucei phosphofructokinase: hit validation (AID 492961; active means well fitted curve in the direction sought with a large enough effect; an effect the other way counts as inactive or inconclusive;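 further: luminescence reports ADP formed as PFK phosphorylates fructose-6-phosphate with ATP; on the % scale 0 is the no-effect control and ±100 the full control effect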)
Sequence of ATP-dependent 6-phosphofructokinase (Trypanosoma brucei brucei) (O15648 whole entry, looked up): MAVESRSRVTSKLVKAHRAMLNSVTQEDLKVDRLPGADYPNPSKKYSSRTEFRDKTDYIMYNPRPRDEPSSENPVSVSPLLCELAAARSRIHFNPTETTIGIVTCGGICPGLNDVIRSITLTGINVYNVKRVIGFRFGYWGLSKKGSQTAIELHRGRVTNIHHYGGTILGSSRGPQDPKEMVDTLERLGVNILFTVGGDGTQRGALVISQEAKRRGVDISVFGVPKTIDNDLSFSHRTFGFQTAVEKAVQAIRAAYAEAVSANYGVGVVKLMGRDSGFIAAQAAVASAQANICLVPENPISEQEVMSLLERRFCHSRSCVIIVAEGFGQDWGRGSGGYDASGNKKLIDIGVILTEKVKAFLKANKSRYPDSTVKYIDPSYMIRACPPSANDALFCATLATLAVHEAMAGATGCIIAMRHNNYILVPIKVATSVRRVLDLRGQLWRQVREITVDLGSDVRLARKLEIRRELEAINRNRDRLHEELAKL
In short: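 Percent activity derived from corrected luminescence, normalized between 0x and 1x enzyme controls, then fitted to concentration-response curves. Conditions: 1.25 nM PFK, 0.1 mM ATP, 0.5 mM F6P, 45 min RT.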

[9] = molecular target: Ubiquitin carboxyl-terminal hydrolase 1 (Homo sapiens) (UniProt O94782); test: Inhibitors of USP1/UAF1: Pilot qHTS (AID 504865; active means well fitted curve in the direction sought with a large enough effect; an effect the other way counts as inactive or inconclusive;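 further: rhodamine fluorescence freed from ubiquitin-rhodamine substrate followed over time; top concentration of the series differs between compounds; on the % scale 0 is the no-effect control and ±100 the full control effect; nearly all actives have a fitted effect of over 35% in size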)
Sequence of Ubiquitin carboxyl-terminal hydrolase 1 (Homo sapiens) (O94782 whole entry, looked up): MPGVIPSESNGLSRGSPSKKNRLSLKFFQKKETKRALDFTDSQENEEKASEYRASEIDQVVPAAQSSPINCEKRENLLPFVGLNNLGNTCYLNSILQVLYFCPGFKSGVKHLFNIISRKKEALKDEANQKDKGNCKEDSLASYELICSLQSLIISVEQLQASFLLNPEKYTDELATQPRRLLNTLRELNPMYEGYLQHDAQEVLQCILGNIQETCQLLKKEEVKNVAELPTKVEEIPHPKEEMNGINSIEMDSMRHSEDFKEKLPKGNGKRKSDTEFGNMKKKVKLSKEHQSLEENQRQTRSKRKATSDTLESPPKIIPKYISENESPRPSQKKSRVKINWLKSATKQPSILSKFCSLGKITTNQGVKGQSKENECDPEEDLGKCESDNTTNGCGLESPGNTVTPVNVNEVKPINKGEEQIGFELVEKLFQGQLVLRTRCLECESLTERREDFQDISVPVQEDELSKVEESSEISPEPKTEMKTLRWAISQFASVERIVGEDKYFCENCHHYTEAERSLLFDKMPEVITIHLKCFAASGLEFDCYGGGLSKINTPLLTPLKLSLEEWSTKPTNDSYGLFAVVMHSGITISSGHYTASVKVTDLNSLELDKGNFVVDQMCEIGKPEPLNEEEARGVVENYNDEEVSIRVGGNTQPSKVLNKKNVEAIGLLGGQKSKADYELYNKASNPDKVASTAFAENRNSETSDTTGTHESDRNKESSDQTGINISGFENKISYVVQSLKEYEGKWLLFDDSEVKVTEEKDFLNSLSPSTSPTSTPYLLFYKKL
In short: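 Enzyme-free wells gave the negative control, while test wells held 1nM USP1/UAF1 preincubated with compound for 15 min at room temperature. Ub-Rho at 150nM final started the reaction, and fluorescence at 480/540 nm was recorded kinetically.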

[10] = molecular target: Luciferin 4-monooxygenase (Photinus pyralis) (UniProt P08659); test: Biochemical firefly luciferase enzyme assay for NPC (AID 624030; active means well fitted curve in the direction sought with a large enough effect; an effect the other way counts as inactive or inconclusive;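 further: purified P. pyralis luciferase at 10 nM with luciferin and ATP substrate; 0% = DMSO and -100% = full luciferase inhibition by PTC124 control; nearly all actives have a fitted effect of over 70% in size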)
Sequence of Luciferin 4-monooxygenase (Photinus pyralis) (P08659 whole entry, looked up): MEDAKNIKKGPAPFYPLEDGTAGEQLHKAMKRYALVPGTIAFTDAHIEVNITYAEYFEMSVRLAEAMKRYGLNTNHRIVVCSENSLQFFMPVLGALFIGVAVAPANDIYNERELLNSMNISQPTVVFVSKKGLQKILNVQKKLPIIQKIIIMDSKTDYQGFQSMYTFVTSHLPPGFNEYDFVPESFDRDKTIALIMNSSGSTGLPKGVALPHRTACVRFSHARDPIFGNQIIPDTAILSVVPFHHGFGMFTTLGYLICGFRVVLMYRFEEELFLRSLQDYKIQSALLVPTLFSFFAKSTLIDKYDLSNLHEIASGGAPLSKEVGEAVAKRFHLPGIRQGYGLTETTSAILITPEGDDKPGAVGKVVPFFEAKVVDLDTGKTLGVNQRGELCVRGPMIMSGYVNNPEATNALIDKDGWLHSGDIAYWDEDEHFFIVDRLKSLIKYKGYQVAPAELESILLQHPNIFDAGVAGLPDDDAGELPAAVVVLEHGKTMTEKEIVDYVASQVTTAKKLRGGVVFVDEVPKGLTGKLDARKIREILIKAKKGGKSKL
In short: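 Counter-screen for direct inhibition of the luciferase enzyme by approved-drug library compounds, run at 10 nM enzyme in 50 mM Tris acetate (final). Luminescence was read within 5 min of enzyme-buffer addition and normalized to PTC124 versus DMSO (0%).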

[11] = qHTS profiling for inhibitors of Plasmodium falciparum proliferation (AID 504749; active means well fitted curve in the direction sought with a large enough effect; an effect the other way counts as inactive or inconclusive;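 further: 0% = DMSO vehicle and full inhibition = artemisinin control; nearly all actives have a fitted effect of over 60% in size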); details: P. falciparum in erythrocytes, SYBR Green DNA, 72 h, at 12.8 µM (top of the series)
In short: (§1)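 Parasite proliferation within erythrocytes, 72 h exposure. Endpoint: SYBR Green I fluorescence after overnight lysis at room temperature. Controls: 0.29 uM artemisinin, DMSO.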

C2A = test: as above; details: P. falciparum in erythrocytes, SYBR Green DNA, 72 h; series mostly up to 28.7 µM
In short: as §1

CP185 = test: as above; details: P. falciparum in erythrocytes, SYBR Green DNA, 72 h; series mostly up to 28.7 µM
In short: as §1

FAB9 = test: as above; details: P. falciparum in erythrocytes, SYBR Green DNA, 72 h; series mostly up to 28.7 µM
In short: as §1

[12] = molecular target: Lysosomal acid glucosylceramidase (Homo sapiens) (UniProt P04062); test: Glucocerebrosidase-p2 (AID 348; in the data active means potency below about 10 µM; further: potency means the concentration at half of the fitted maximal effect); details: purified GBA, blue fluorogenic substrate, 40 min
Sequence of Lysosomal acid glucosylceramidase (Homo sapiens) (P04062 whole entry, looked up): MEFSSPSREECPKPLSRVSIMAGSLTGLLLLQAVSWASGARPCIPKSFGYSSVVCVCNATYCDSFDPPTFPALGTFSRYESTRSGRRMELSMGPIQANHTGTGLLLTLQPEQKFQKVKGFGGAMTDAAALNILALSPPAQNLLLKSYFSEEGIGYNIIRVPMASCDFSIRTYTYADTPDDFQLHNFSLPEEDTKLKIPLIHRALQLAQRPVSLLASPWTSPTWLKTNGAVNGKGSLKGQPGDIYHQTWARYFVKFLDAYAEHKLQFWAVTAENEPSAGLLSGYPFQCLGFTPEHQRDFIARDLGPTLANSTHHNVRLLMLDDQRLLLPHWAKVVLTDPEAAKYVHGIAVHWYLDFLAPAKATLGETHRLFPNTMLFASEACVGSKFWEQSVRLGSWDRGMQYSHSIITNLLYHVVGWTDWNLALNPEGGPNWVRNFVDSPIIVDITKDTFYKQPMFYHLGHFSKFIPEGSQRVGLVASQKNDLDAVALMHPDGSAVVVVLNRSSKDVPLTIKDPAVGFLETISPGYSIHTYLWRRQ
In short: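 Compounds titrated from 0.6 nM upwards against 0.2 nM enzyme in pH 5.9 citric acid/KH2PO4, taurocholate, tween-20; blue fluorogenic substrate 80 uM, 40 min room temperature, stopped and read Ex 365/Em 440 for AC50.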

[13] = molecular target: Mitogen-activated protein kinase 10 (Mus musculus) (UniProt Q61831); test: JNK3 AlphaScreen Assay (AID 530)
In short: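 Inhibitors reduce antibody binding to phosphorylated biotin-cJun, lowering AlphaScreen luminescence. Lysates from HepG2 cells pre-activated by IL-1beta plus TNF-alpha supplied JNK3; compounds were titrated.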

[14] = molecular target: 3',5'-cyclic-AMP phosphodiesterase 4B (Homo sapiens) (UniProt Q07343); test: qHTS Assay for Inhibitors of PDE-IV (AID 607; active means well fitted activation curve with a large enough effect in the main read-out, with a control signal flat, not every such curve was filed as active; further: % of control where 0% means no effect)
Sequence of 3',5'-cyclic-AMP phosphodiesterase 4B (Homo sapiens) (Q07343 whole entry, looked up): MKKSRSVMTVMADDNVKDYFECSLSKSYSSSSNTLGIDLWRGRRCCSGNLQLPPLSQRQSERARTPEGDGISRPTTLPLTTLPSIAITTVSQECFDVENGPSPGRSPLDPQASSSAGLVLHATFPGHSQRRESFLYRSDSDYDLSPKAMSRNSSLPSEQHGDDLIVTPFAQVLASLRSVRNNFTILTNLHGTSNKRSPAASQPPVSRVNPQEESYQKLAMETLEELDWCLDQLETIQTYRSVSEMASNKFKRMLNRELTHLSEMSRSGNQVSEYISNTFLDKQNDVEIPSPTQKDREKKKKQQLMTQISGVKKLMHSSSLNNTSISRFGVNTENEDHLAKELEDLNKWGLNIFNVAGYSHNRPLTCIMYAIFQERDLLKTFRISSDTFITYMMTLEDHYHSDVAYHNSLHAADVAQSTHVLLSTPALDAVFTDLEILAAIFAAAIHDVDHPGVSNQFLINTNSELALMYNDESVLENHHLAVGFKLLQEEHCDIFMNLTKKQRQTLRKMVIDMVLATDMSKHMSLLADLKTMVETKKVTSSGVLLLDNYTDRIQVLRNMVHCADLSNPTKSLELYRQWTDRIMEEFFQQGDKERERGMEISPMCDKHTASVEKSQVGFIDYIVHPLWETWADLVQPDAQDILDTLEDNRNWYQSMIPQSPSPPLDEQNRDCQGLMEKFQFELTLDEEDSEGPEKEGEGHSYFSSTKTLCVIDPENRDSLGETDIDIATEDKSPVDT
In short: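 ACTOne HEK293 cells carry a modified cAMP-gated CNG channel and express endogenous PDE4; plated 1000 cells/well, compounds up to 22.9 uM final. Membrane-potential dye fluorescence (ex 535/em 590) was read; parental cells received 10 uM forskolin + 100 uM RO 20-1724.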

[15] = molecular target: Cytochrome P450 3A4 (Homo sapiens) (UniProt P08684); test: qHTS Assay for Activators of Cytochrome P450 3A4 (AID 885; active means well fitted curve in the direction sought with a large enough effect; an effect the other way counts as inactive or inconclusive; further: nearly all actives have a fitted effect of over 65% in size)
Sequence of Cytochrome P450 3A4 (Homo sapiens) (P08684 whole entry, looked up): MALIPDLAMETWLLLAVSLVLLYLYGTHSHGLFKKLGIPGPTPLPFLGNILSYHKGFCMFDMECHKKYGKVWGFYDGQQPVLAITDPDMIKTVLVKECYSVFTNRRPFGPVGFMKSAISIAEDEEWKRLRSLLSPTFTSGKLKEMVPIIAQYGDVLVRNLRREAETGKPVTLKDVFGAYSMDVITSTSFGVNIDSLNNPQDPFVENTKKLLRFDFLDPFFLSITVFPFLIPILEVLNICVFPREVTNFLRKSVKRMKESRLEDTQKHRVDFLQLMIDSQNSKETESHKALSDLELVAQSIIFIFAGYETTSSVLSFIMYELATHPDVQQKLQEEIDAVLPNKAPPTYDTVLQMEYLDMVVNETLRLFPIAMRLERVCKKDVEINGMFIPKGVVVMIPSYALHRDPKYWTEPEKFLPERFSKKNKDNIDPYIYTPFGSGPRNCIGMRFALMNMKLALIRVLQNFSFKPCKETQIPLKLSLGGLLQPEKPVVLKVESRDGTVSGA
In short: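 20nM CYP3A4 + 25uM Luciferin-PPXE (=KM), 200mM KPO4; cpd 10 min RT; NADPH regen, 60 min RT; stop w/ detection buffer, 20 min; luminescence. Normalized to 57 uM ketoconazole.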

[16] = molecular target: Cytochrome P450 2D6 (Homo sapiens) (UniProt P10635); test: qHTS Assay for Inhibitors and Substrates of Cytochrome P450 2D6 (AID 891; active means well fitted curve in the direction sought with a large enough effect; an effect the other way counts as inactive or inconclusive;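 further: luciferin methyl ether substrate demethylated by CYP2D6 with NADPH regeneration; on the % scale 0 is the no-effect control and ±100 the full control effect; nearly all actives have a fitted effect of over 60% in size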)
In short: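 Human CYP2D6 (5 nM) with 30 uM Luciferin-ME EGE (at Km) in 100 mM KPO4, compound preincubated 10 min, then NADPH regeneration system for 60 min at room temperature. Luciferin read by luminescence; normalized to 1.43 uM quinidine.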

[17] = measured here: cell count channel max response
[18] = measured here: lipid channel max response

C[C@@]12CCC(=O)C=C1C=C[C@H]1[C@H]3CC[C@](O)(CCC(=O)O)[C@]3(C)CC[C@@H]12
-8.17%: max response [7, 18]
-7.2%: max response [7, 17]
inactive: outcome [1] | Potency [2] | activity change, negative = inhibition ([3]; at 17.2 µM (top of the series)) -1.71% | outcome [4] | Potency [5] > 20.6 µM | Potency [6] > 20.6 µM | activity change, negative = inhibition ([7]; at 25.7 µM (top of the series)) -0.688% | Potency [8] | Potency [9] | Potency [10] | activity, negative = inhibition ([11]; parasite line A) 9.22% | activity, negative = inhibition ([11]; parasite line B) 6.42% | Potency (C2A) | Potency (CP185) | Potency (FAB9)

Cc1nc2cnc(N3CCNCC3)nc2n(C)c1=O
inactive: Potency [12] > 11.4 µM | outcome [1] | activity change, negative = inhibition ([3]; at 7.69 µM (top of the series)) 5.09% | outcome [4] | Potency [5] > 9.22 µM | Potency [6] > 46 µM | outcome [13] | Potency [14] | Potency [15] | activity change, negative = inhibition ([7]; at 57.5 µM (top of the series)) 5.19%
18.7%: max response [7, 17]
25.8%: max response [7, 18]

O=C(Nc1ccccc1)N1CC[C@@]2(CCCN(C(=O)Oc3ccccc3)C2)C1
23.4%: max response [7, 18]
inactive: Potency [12] > 11.4 µM | outcome [1] | outcome [4] | Potency [6] > 46 µM | outcome [13] | Potency [15] | activity change, negative = inhibition ([7]; at 57.5 µM (top of the series)) 8.84%
9%: max response [7, 17]
active: Potency [2] 15.8 µM

COc1ccc(OC)c([C@H](O)[C@H](C)N)c1
7.1%: max response [7, 17]
inactive: outcome [1] | Potency [2] | activity change, negative = inhibition ([3]; at 17.2 µM (top of the series)) 4.39% | activity change, negative = inhibition ([3]; at 38 µM (top of the series)) 2.27% | outcome [4] | Potency [5] > 46 µM and > 20.6 µM | Potency [6] > 46 µM and > 20.6 µM | outcome [13] | activity change, negative = inhibition ([7]; at 25.7 µM (top of the series)) 1.13% | Potency [9]
6.97%: max response [7, 18]

CNC[C@H](O)c1ccc(O)cc1
-11.6%: max response [7, 18]
inactive: outcome [1] | Potency [2] | activity change, negative = inhibition ([3]; at 17.2 µM (top of the series)) -22.7% | activity change, negative = inhibition ([3]; at 38 µM (top of the series)) 10.5% | outcome [4] | Potency [5] > 46 µM and > 20.6 µM | Potency [6] > 46 µM and > 20.6 µM | outcome [13] | Potency [14] | Potency [16] | activity change, negative = inhibition ([7]; at 25.7 µM (top of the series)) -0.0081% | Potency [8] | Potency [9] | Potency [10] | activity, negative = inhibition ([11]; parasite line A) 3.3% | activity, negative = inhibition ([11]; parasite line B) 13.2% | Potency (C2A) | Potency (CP185) | Potency (FAB9)
-14.8%: max response [7, 17]
